KB-3-1 cytotox = KB-3-1 parental cell cytotoxicity. AID 1347075. Potency, µM (top dose mostly 46.1 µM), usual class: cytotoxic. actives 1.4% (n = 400,000). KB-3-1 viability, CellTiter-Glo ATP luminescence, 72 h; further: nearly all actives have a fitted effect of over 60% in size
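Cytotoxicity measured as CellTiter-Glo luminescence after 72 h at 37 C. Compound titrations were pinned onto drug-naive KB-3-1 parental adenocarcinoma cells grown in DMEM with 10% FBS, and normalized data fitted to concentration-response curves.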
MCF10A rerep = DNA re-replication induction in MCF 10a cells. MCF 10A DNA re-replication, Hoechst nuclear intensity, 48 h. actives 2.9% (n = 350,000). AID 624296. Potency, µM (doses to about 46.1 µM), actives largely listed as activators; further: nearly all actives have a fitted effect of over 50% in size
KB-V1 MDR tox = KB-V1 MDR subline cytotoxicity. KB-V1 MDR cells viability, CellTiter-Glo, 72 h. Potency, µM (series often up to 46.1 µM), hits mostly cytotoxic. actives 3.4% (n = 400,000); further: nearly all actives have a fitted effect of over 60% in size
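In this primary screen, KB-V1 cells overexpressing P-gp are incubated with library compounds (lowest to highest concentration) for 72 h at 37 degrees C before a luminescent ATP viability read.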
PINK1 expr mod = changes PINK1 expression; PINK1 immunofluorescence, high-content cytometry, 24 h; Potency, µM (highest dose often 76.6 µM), usual class: activators; actives 0.2% (n = 410,000); AID 624263; active means well fitted activation curve with a large enough effect; inconclusive means small, poorly fitted or top-dose-only effect; cell line not stated here; further: nearly all actives have a fitted effect of over 65% in size
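PINK1 protein level read as immunofluorescence by microplate cytometer in a fixed, stained stable cell line after 24 h exposure to five compound concentrations, with CCCP as control.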
SW480 rerep = induces DNA re-replication in SW480 colon adenocarcinoma cells. SW480 DNA re-replication, Hoechst DNA content imaging, 48 h. Potency, µM (series often up to 46.1 µM), most hits filed as activators. actives 1.8% (n = 340,000); further: nearly all actives have a fitted effect of over 55% in size
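Hoechst fluorescence of nuclei (405 nm excitation, 500-530 nm emission) measured by plate-scanning imager after 48 hr compound exposure at 37 C; re-replication scored as increased number of nuclei with elevated intensity.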
TSG101-PTAP inh = blocks PTAP/TSG101 interaction to inhibit HIV-1 budding | Q99816 | Fluorescence polarization, FITC-PTAP peptide / Tsg101 binding | Potency, µM (doses to about 115 µM), most hits filed as inhibitors | 340,000 tested, under 10 active; active means well fitted inhibition curve with a large enough effect in the main read-out, with a control signal flat, not every such curve was filed as active; inconclusive means small, poorly fitted or top-dose-only effect, or effect the other way, or a change in a side signal; inactive means no such curve, though single readings can be large or run the other way
Target sequence (Q99816 whole entry, looked up): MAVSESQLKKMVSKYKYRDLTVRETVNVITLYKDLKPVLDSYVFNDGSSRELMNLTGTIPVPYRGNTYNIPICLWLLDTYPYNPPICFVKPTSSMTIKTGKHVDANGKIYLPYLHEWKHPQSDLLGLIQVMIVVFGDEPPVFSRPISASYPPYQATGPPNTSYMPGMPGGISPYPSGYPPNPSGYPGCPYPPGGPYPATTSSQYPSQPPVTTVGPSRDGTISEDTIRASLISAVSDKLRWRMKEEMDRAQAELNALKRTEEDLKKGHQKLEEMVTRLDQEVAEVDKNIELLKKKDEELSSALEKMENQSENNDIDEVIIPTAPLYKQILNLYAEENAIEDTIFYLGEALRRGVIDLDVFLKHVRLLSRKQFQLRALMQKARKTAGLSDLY
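Fluorescence polarization binding of Tsg101 binding domain (10 uM final) to FITC-labeled PTAP peptide (50 nM final) in HEPES pH 7.5 buffer with NaCl, Tween 20, EDTA, TCEP. Compounds added before peptide; binding 20 min at RT.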
Hits are given with their value; n = inactive; u = inconclusive; x = not tested or not shown; ! = not confirmed by another sample. In the library only some 6.8% were active in any assay of this set; here they are far more common. Unless noted, the call rests on the fitted dose curve; in most records, active means well fitted curve in the direction sought with a large enough effect; inconclusive means small, poorly fitted or top-dose-only effect, or another doubt; inactive means no such curve, though single readings can be large; an effect the other way counts as inactive or inconclusive.

SMILES	KB-3-1 cytotox	MCF10A rerep	KB-V1 MDR tox	PINK1 expr mod	SW480 rerep	TSG101-PTAP inh
CC(C)(C)OC(=O)N1CCC(c2nnc(SCc3ccccc3)o2)CC1	n	x	u	n	x	x
COc1ccc2[nH]c(=O)c(CN(C(=O)c3cccc(Cl)c3)c3ccccc3OC)cc2c1	n	x	n	n	x	x
Fc1ccc(CSc2ccc(-c3ccc4c(c3)OCO4)nn2)cc1	u	u	u	u	n	n
CCOC(=O)c1sc2ccc(S(=O)(=O)N3CCCCC3)cc2c1N	23µM	u	u	n	26µM	n
CCc1ccc(NC(=O)N(Cc2ccc(C)cc2)Cc2cccn2-c2nnc(N3CCCC3=O)s2)cc1	n	x	n	n	x	x
COc1cccc(-c2nc3cc(SC)ccc3cc2CN(C(=O)c2sccc2C)C2CC2)c1	x	x	x	n	x	x
Cc1cc(C)cc(NC(=O)[C@H]2O[C@@H]3OC(C)(C)O[C@@H]3[C@H]3OC(C)(C)O[C@H]32)c1	u	x	n	n	x	x
CCOC(=O)N1CCC(NC(=O)c2cnn(-c3ccc(C)cc3)c2C2CCN(C(=O)OC(C)(C)C)CC2)CC1	n	x	u	n	x	x
Cc1cccc(-n2c(=O)c(C#N)cc3c(=O)n4ccccc4nc32)c1	n	u	n	n	16.4µM	n
N#Cc1nc(-c2cccc3ccccc23)oc1N1CCCCC1	n	n	n	n	u	n
COCCCN1CCc2nc(SCC(=O)Nc3ccc(C)c(Cl)c3)[nH]c(=O)c2C1	n	x	n	n	x	x
COc1cc(-c2cnc3c(NC=O)cc(-c4ccsc4)cn23)cc(OC)c1OC	0.82µM	x	1.3µM	n	x	x
COc1ccc(OC)c(CCNC(=O)c2cc3c(=O)n(C)c4ccccc4c3n2C)c1	n	x	n	n	x	x
Cc1nn(CCCC(=O)NCc2ccccc2)c(=O)c2c1sc1ccccc12	x	x	x	n	x	x
CCOc1cccc(C(=O)Nc2nc3c(s2)CC(C(C)(C)C)CC3)c1 (stereo not given)	n	x	n	n	x	x
CCOc1ccc(C(=O)Nc2cccc3ncccc23)cc1Br	n	0.58µM	n	n	n	n
C/C=C/c1ccc(OCC(=O)N(C)CC(=O)Nc2ccc(F)cc2)c(OC)c1	n	n	16µM	n	n	n
O=C(NC1CCCCC1)c1sc(N2CCOCC2)nc1-c1ccccc1	n	5.8µM	n	n	n	n
CC(=O)c1ccc(NC(=O)CCCN2C(=O)/C(=C/C(C)=C/c3ccccc3)SC2=S)cc1	u	n	18.4µM	22.4µM	n	n
Clc1ccc(-c2csc3ncnc(Sc4nnnn4C4CC4)c23)cc1	u	x	u	n	x	x
Clc1ccc(OCc2nc(-c3ccccn3)n[nH]2)cc1	u	u	4.6µM	u	u	n
CCCCC(=O)Nc1cccc(NC(=O)c2ccccc2Br)c1	n	n	5.2µM	n	n	x
Cn1c(/C(C#N)=C/c2ccc(O)cc2)nc2ccccc21	n	n	n	n	n	n
CC1=C(C(=O)Nc2ccccc2)C(c2ccc(C(=O)O)cc2)n2nc(SCC(=O)c3ccc(C)cc3)nc2N1 (stereo not given)	n	x	n	n	x	x
N#C/C(=C\C1CC=CCC1)c1nc2ccccc2[nH]1 (stereo not given)	u	u	13µM	n	u	n
SMILES	KB-3-1 cytotox	MCF10A rerep	KB-V1 MDR tox	PINK1 expr mod	SW480 rerep	TSG101-PTAP inh
CCC1C(=O)NCCN1Cc1ccc2c(c1)CN(Cc1cccc(OC)c1)CCO2 (stereo not given)	x	x	x	n	x	x
O=C(Nc1ccccc1C(=O)N1CCOCC1)c1cccc(S(=O)(=O)N2CCCC2)c1	n	n	9.2µM	n	n	n
CCCCCNC(=O)C(c1ccc(OC)cc1)n1c(=O)c(-c2ccco2)nc2ccccc21 (stereo not given)	u	x	18.4µM	x	x	x
[O-][N+]1=c2ccc(Nc3ccccc3)cc2=NC12CCCCC2	u	7.31µM	u	n	7.31µM	n
Cc1cc(Br)c(S(=O)(=O)n2nnc3ccccc32)cc1C	n	10µM	n	n	u	n
Cc1ccccc1C(=O)NC(=S)Nc1ccccc1C(F)(F)F	n	n	n	n	n	n
O=S(=O)(Nc1ccc(Br)cc1)c1cccc(NS(=O)(=O)c2cccs2)c1	n	7.31µM	n	n	n	n
CC(=O)Nc1ccccc1-c1nc(CNC(=O)c2ccc(-n3cccn3)cc2)c(C)o1	x	x	x	n	x	x
Cc1ccc(S(=O)(=O)Nc2cc3c4c(c2)CCC(=O)N4CCC3)cc1	n	9.2µM	n	n	n	n
CCOC(=O)Cc1csc(NC(=O)c2sc3nc4ccc(CC)cc4cc3c2N)n1	u	u	u	40µM	n	n
COc1ccc(CNC(=O)C2CCN(c3nc4ccc(C)cc4[nH]3)CC2)cc1	x	x	x	n	x	x
CC(=O)c1sc(NC(=O)CCS(=O)(=O)c2ccc(Cl)cc2)nc1C	n	7.3µM	n	n	u	n
COc1ccc(NC(=O)c2cccc3ccccc23)cc1	u	21µM	u	n	u	n
O=C(c1ccc2c(c1)OCCO2)N(Cc1cccnc1)c1nc2ccc(F)cc2s1	x	x	x	n	x	x
CC1(C)CCC(=O)N2CC[C@H]3C[C@H](OC(=O)Nc4ccccc4)C[C@@H]1[C@H]32	n	n	18µM!	n	n	n
COc1ccc(-c2cc3ccc(O)c(CN4CCCC4)c3oc2=O)cc1	x	x	x	n	x	x
CCc1ccc(NC(=O)CN(c2ccc(Cl)cc2)S(=O)(=O)c2ccsc2C(=O)OC)cc1	u	x	u	n	x	x
CCOC(=O)N1CCN(C(=O)CN(c2ccc(Cl)c(C(F)(F)F)c2)S(C)(=O)=O)CC1	n	n	23µM	n	n	n
COc1cc(C(=O)NCc2ccc(C)cc2)ccc1OC(F)F	n	n	23.1µM	n	n	n
O=C1CCN(Cc2cccc(C(F)(F)F)c2)CCN1Cc1ccccn1	x	x	x	n	x	x
CCN(CC)c1ccc(S(=O)(=O)N2CCOCC2)cc1NC(=O)Cn1nc(C)c([N+](=O)[O-])c1C	n	n	n	n	n	n
COCCn1c(=N)c(S(=O)(=O)c2ccc(F)cc2)cc2c(=O)n3cccc(C)c3nc21	n	3.7µM	n	n	u	n
CCCCNC(=O)c1cc2c(=O)n3cccc(C)c3nc2n(CCN2CCOCC2)c1=N	n	u	10µM	n	u	n
CCC(=O)N1CCc2cc(S(=O)(=O)Nc3ccc4c(c3)OCCO4)ccc21	n	n	n	n	n	n
CCOc1ccc(C(O)(c2ccccc2)C(CN2CCCC2)c2ccccc2)cc1 (stereo not given)	n	n	n	n	20.6µM	n
N#C/C(=C(/O)CCl)c1nc2c(s1)CCc1ccccc1-2	4.1µM	13µM	15µM	n	u	n
CCC1(C2CCN(C(=O)c3ccc(C)cc3C)CC2)NC(=O)N(CCc2scnc2C)C1=O (stereo not given)	x	x	x	n	x	x
CCOC(=O)[C@]12CCCC=C1N(Cc1cccc3ccccc13)C(=O)[C@H](CC(=O)N1CCN(C(=O)C3CC3)CC1)C2	n	x	u	n	x	x

From PubChem BioAssay
